Compound activity: PubChem BioAssay, The Scripps Research Institute Molecular Screening Center
Only some compounds are listed: those with a hit (about 4.1% of all), similar ones and a draw of the others.
DAX1 inh-1: blocks DAX1 repression of SF-1 activated StAR promoter | inhibition, % at 6.8 µM | actives 1.1% (n = 370,000) | AID 652010 | HEK293T StAR-luciferase reporter, SF-1/DAX-1 repression relief;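 active means inhibition above the mean over all tested compounds plus 3 SD, cut at about 3.6% in these data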;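 further: 0% = DAX-1 cells with DMSO and 100% = cells lacking DAX-1 with DMSO; higher inhibition means more luminescence from relief of DAX-1 repression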
DAX1 inh-2: inhibitors of human orphan nuclear receptor DAX1 (NR0B1) | HEK293 Gal4-DAX1 luciferase reporter, luminescence | P51843 | inhibition, % at 6.75 µM | AID 504766 | actives 0.99% (n = 340,000);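 active means inhibition above the mean over all tested compounds plus 3 SD, cut at about 4.2% in these data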;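 further: 0% = DAX1-transfected cells with DMSO and 100% = empty-vector control cells with DMSO; inhibition shows as a rise in luminescence from relieved DAX1 repression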
hgDAF12 agonist: activates the H. glycines DAF-12 receptor ligand-binding domain | actives 1.8% (n = 370,000) | activation, % at 6.8 µM | HEK293 GAL4-hgDAF12 UAS-luciferase reporter, agonist luminescence; normalized to butyrate control;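 active means activation above a cutoff set at the mean of all screened compounds plus 3 SD, cut at about 10% in these data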;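 further: 0% = DMSO wells and 100% = sodium butyrate wells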
hcDAF-12 act: activates DAF-12 receptor from parasite H. contortus | activation, % at 6.8 µM | HEK293 hcDAF-12 lit1-tk-luc reporter, luminescence; 0% DMSO, 100% Δ7-dafachronic acid | actives 1.4% (n = 370,000);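 active means activation above the mean of all tested compounds plus 3 SD, cut at about 5.5% in these data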;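 further: 100% = response to 3 µM Δ7-dafachronic acid high control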
ssDAF-12 act: activates DAF-12 receptor from parasite S. stercoralis | HEK293 ssDAF-12/GRIP1 lit1-tk-luc reporter, luminescence; % of 3 µM dafachronic acid response | activation, % at 6.8 µM | actives 1% (n = 370,000);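 active means activation above the mean over all tested compounds plus 3 SD, cut at about 0.9% in these data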;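 further: 0% = DMSO-only wells and 100% = 3 µM delta7-dafachronic acid wells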
LXRb hcDAF ctr: LXR-beta agonism as hcDAF-12 counter-screen; 3,400 tested, under 10 active; HEK293 Gal4-LXR tk-luc reporter, luminescence, 24 h; normalized: DMSO 0%, positive control 100%; shares compounds with hcDAF-12 act; activation, % at 6.8 µM;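 active means mean percent activation of the reporter above a cutoff set as the average over tested compounds plus their standard deviation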
Target sequence (P55055 whole entry, looked up, the tested form may be a part): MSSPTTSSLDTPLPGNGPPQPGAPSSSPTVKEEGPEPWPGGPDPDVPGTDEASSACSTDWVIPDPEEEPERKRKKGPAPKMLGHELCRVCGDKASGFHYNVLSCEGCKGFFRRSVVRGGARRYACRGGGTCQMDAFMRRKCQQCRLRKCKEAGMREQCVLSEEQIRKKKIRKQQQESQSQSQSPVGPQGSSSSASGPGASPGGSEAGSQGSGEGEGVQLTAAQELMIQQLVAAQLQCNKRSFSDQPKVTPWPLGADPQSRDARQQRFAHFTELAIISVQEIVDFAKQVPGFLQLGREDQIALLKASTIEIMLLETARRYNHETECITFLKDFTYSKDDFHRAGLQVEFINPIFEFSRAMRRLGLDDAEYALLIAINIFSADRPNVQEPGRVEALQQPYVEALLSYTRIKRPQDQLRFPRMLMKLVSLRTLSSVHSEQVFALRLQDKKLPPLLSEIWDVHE
hcDAF12 conf: hcDAF-12 agonism, confirmation assay; activation, % at 6.8 µM; HEK293 hcDAF-12 lit1-tk-luc reporter, luminescence; % of Δ7-dafachronic acid response; shares compounds with hcDAF-12 act; AID 743032; actives 61% (n = 3,400);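 active means mean activation across triplicate tests above the threshold derived from the earlier primary screen, cut at about 5.5% in these data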;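 further: 0% = DMSO only wells and 100% = 3 µM Δ7-dafachronic acid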
* hit, by the source's call; x = no result shown.

SMILES | DAX1 inh-1 | DAX1 inh-2 | hgDAF12 agonist | hcDAF-12 act | ssDAF-12 act | LXRb hcDAF ctr | hcDAF12 conf
CC(=O)c1cccc(N=C2C(=O)Nc3ccccc32)c1 | 0.6 | 0.0 | 1.7 | 6.6* | -0.1 | -0.2 | 2.2
CC(C)C[C@H](NC(=O)c1ccccn1)C(=O)N1CCC[C@H]1C(=O)NCc1ccccc1 | -0.3 | x | -0.4 | -1.3 | -0.7 | x | x
COc1ccc(Cl)cc1NC(=O)COC(=O)c1ccc(Cl)nc1 | -0.4 | -0.3 | 5.4 | 6.7* | 0.6 | -0.2 | 2.0
CCCC(=O)N1CCC[C@]2(CC[C@H](CCC#N)O2)C1 | 0.8 | x | 0.7 | -1.3 | -1.6 | x | x
Cc1ccc(CN2CC=CCS2(=O)=O)cc1 | 2.1 | x | 0.7 | -1.3 | -0.8 | x | x
Cc1ccc(CSc2ccc(-c3ccco3)nn2)cc1 | 1.1 | 0.1 | 9.5 | 4.8 | -0.3 | x | x
CC(=O)Nc1cnc(-c2cc(C)c(O)c(C)c2)cn1 | 1.8 | x | 2.8 | 1.1 | -0.8 | x | x
O=C(Nc1nc2c(s1)CCCC2)c1cccnc1 | x | 4.1 | x | x | x | x | x
Cc1ccccc1N1CCN(Cc2c[nH]c3ccccc23)CC1 | -0.5 | 0.1 | 1.2 | 6.6* | 0.5 | -0.3 | 4.4
COC(=O)[C@@H](CC(C)C)CP(=O)(OC)[C@@H](C)NC(=O)OCc1ccccc1 (stereo partly specified) | -1.4 | x | 4.6 | 1.0 | -0.9 | x | x
c1ccc2[nH]c(-c3cnco3)cc2c1 | -0.5 | 0.7 | 0.8 | 6.7* | 0.8 | 0.0 | 7.3*
COc1ccc(NC(=S)Nc2cccc(C)n2)cc1 | 0.3 | x | 0.9 | -1.7 | -1.3 | x | x
O=C(/C=C/c1c[nH]c2ccccc12)c1cccc2ccccc12 | -0.5 | 0.0 | 4.0 | 11.3* | -0.2 | -0.1 | 2.7
COc1ccc(-c2cc(-c3ccc(C)cc3)n[nH]2)c(O)c1 | 3.6 | 5.8* | 13.1* | 6.9* | 0.4 | 1.0 | 2.4
COc1c(C(=O)Nc2nccs2)ccc2ccccc12 | 0.8 | 3.4 | 8.5 | 4.8 | -0.6 | x | x
Cc1cccc(CN2CCN(C3CN(C4CCCCC4)S(=O)(=O)C3)CC2)c1 (stereo unspecified) | -1.5 | x | -1.7 | -1.9 | -0.7 | x | x
Oc1[nH]c2ccccc2c1N=Nc1ccccc1 | 1.9 | 1.9 | 10.2 | 13.4* | 0.5 | 0.7 | 14.0*
COc1ccc(C(=O)c2[nH]c(N)c(C(=O)c3ccccc3)c2-c2ccc(OC)c(OC)c2)cc1 | x | x | -1.9 | -0.3 | -2.1 | x | x
CCCc1nc2c(c(=O)c3ccccc3n2C)c(=O)n1-c1ccc(F)cc1 | 0.4 | -0.2 | 2.2 | 3.3 | 0.4 | x | x
COc1ccc(/C(N)=N/OC(=O)CC2CCCCC2)cc1OC | -0.8 | 0.7 | 5.3 | -1.5 | -1.0 | x | x
CSc1ccc(C2c3[nH]c4ccccc4c3CCN2C(=O)c2ccnn2C)cc1 (stereo unspecified) | 0.3 | 0.5 | 6.8 | 10.4* | 2.0* | 1.1 | 8.3*
O=C(NCc1cc2ccccc2[nH]1)C1CCC(=O)N(CCCN2CCCC2=O)C1 (stereo unspecified) | 0.4 | 1.6 | 2.5 | 6.9* | 0.4 | -0.2 | 5.2
c1ccc2c(c1)CCCN2Cc1nnc2n1CCCCC2 | 1.0 | -0.4 | 2.0 | 7.7* | 1.0* | -0.2 | 4.3
O=C1NC(c2ccc(Br)cc2)c2c(-c3ccccc3)n[nH]c21 (stereo unspecified) | 0.0 | x | -3.7 | -2.6 | -0.8 | x | x
O=C(O)c1ccccc1Nc1cccc(OCc2ccc3ccccc3n2)c1 | 0.7 | 0.0 | 2.7 | 6.6* | -0.6 | -0.3 | 1.4
O=C(Nc1nccs1)c1ccc(-c2ccccc2Cl)o1 | 2.0 | 3.2 | 11.6* | 6.7* | 2.4* | 0.7 | 6.2*
O=C(NCCc1ccccc1)C1CCC(=O)N(CCCN2CCCC2=O)C1 (stereo unspecified) | 0.3 | 1.3 | 0.9 | 7.8* | 1.9* | -0.3 | 1.3
